Inconclusive results are not listed. A call without a number means that no potency is given here. Calls of active or inactive are those of the source. Calls follow the shape of the dose curve; as a rule, active = well fitted inhibition curve with a large enough effect; inconclusive = small, poorly fitted or top-dose-only effect; inactive = flat fitted curve, though single readings scatter. Where a SMILES comes first, the peptide text is derived from it. [ ]: non-standard residue; d: D form. Ala(indol-2-yl) = N[C@@H](Cc1cc2ccccc2[nH]1)C(=O)O; Aib = CC(C)(N)C(=O)O

Phospholipid hydroperoxide glutathione peroxidase GPX4 (Homo sapiens), sequence (P36969 whole entry, looked up): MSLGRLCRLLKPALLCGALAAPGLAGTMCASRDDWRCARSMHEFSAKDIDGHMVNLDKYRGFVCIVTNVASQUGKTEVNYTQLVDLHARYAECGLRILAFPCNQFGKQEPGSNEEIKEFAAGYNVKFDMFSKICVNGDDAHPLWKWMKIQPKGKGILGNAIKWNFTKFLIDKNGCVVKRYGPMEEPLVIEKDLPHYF

The first test addresses Phospholipid hydroperoxide glutathione peroxidase GPX4 (Homo sapiens) (UniProt P36969). The experiment in a line: Primary qHTS Assay for Inhibitors of Recombinant Selenoprotein Glutathione Peroxidase 4 (GPX4) (AID 1845192). Also: nearly all actives have a fitted effect of over 65% in size. The following applies: recombinant GPX4, GR-coupled NADPH fluorescence, 15 min; series mostly up to 50 µM. In outline:
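qHTS, GR-coupled: GPX4 200 nM + cpd 30 min RT → GSH 1 mM, NADPH 0.5 mM, GR 100 nM → CHP 0.5 mM start; fluor 340/450 at t0 and t15 min; no-enzyme wells as control.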
(In general: Quantitative high-throughput screening tests each substance at several concentrations.)
On to `Cc1c(Cl)c(OCC(=O)N2CCN(C)CC2)nc2sc(C(=O)NC3CC3)c(N)c12`, for which the Potency result was “inactive”.
With `CO[C@H]1[C@H](O)[C@H](O[C@H]2CC[C@]3(C=O)C4CC[C@]5(C)[C@H](C6=CC(=O)OC6)CC[C@]5(O)C4CC[C@@H]3C2)O[C@@H](C)[C@@H]1O` (some centres undefined), the Potency result is “inactive”.
Turning to `C[C@H]1O[C@@H](O[C@H]2CC[C@]3(C=O)C4CC[C@]5(C)[C@@H](C6=CC(=O)OC6)CC[C@]5(O)[C@@H]4CC[C@]3(O)C2)C[C@@H](O)[C@@H]1O` (some centres undefined), the Potency result is “inactive”.
Still for that read-out and setting: next, `COC1CC(O[C@H]2CC[C@]3(C=O)C4CC[C@]5(C)[C@@H](C6=CC(=O)OC6)CC[C@]5(O)[C@@H]4CC[C@@H]3C2)OC(C)C1O[C@@H]1O[C@H](CO)[C@@H](O[C@@H]2O[C@H](CO)[C@@H](O)[C@H](O)[C@H]2O)[C@H](O)[C@H]1O` (some centres undefined): “inactive”.
With `C[C@]12CC[C@H](O)C[C@H]1CC[C@@H]1[C@@H]2[C@H](O)C[C@]2(C)[C@@H](c3ccc(=O)oc3)CC[C@]12O`, the Potency entry is “inactive”.
In the case of `C[C@H]1O[C@@H](O[C@H]2CC[C@]3(CO)C4CC[C@]5(C)[C@@H](C6=CC(=O)OC6)CC[C@]5(O)[C@@H]4CC[C@H]3C2)[C@H](O)[C@H](O)[C@@H]1O[C@@H]1O[C@H](CO)[C@@H](O)[C@H](O)[C@H]1O` (some centres undefined), the Potency entry is “inactive”.
Regarding `CC1=C[C@H]2O[C@@H]3[C@H](O)[C@@H](O)[C@](C)([C@@]2(CO)C[C@@H]1O)[C@]31CO1`, the Potency entry is “inactive”.
Still for that read-out and setting: next, `C[C@H]1O[C@@H](n2cnc3c(N)ncnc32)C[C@@H]1O`: “inactive”; `OCc1nnc2n1-c1ccc(Cl)cc1C(c1ccccc1Cl)=NC2`: “inactive”.
Take `CC[C@H]1C2CC3[C@@H]4N(C)c5ccccc5[C@]45C[C@@H]([C@H]2[C@H]5O)N3[C@@H]1O`: the Potency entry was “inactive”.
Still for that read-out and setting: next, `CC[C@@]1(O)C(=O)OCc2c1cc1n(c2=O)Cc2cc3c(OC)cccc3nc2-1`: “inactive”; `CC1=CC2OC3[C@H](O)C[C@@](C)([C@]34CO4)[C@@]2(CO)[C@H](O)C1=O` (some centres undefined): “inactive”.
As to `CC(=O)O[C@H]1CC[C@@]2(CI)C(=CC[C@@H]3[C@@H]2CC[C@]2(C)C(=O)CC[C@@H]32)C1`, the Potency entry was “inactive”.
As to `C=C1[C@@H](C)[C@H]2[C@H](Cc3ccccc3)NC(=O)[C@]23OC(=O)/C=C/C(=O)CCC[C@@H](C)C/C=C/[C@H]3[C@@H]1O`, the Potency result is “inactive”.
Regarding `C[C@H](CCC(=O)O)C[C@H](C)C[C@H](C)C(=O)/C=C(\O)[C@H](C)C[C@H](C)C/C=C/[C@@H](C)[C@@H](O)[C@@H](C)[C@@H](O)C[C@@H]1CC[C@@](C)([C@H]2CC[C@@](C)([C@@H](C)O)O2)O1`, the Potency result is “inactive”.
The same measure, in the same setting: next, `CN(C)c1cc2c(cc1Sc1nc3c(N)nccc3n1CCNCC(C)(C)C)OCO2`: “inactive”.
Turning to `C[C@H]1C/C=C/[C@H]2[C@@H]3O[C@]3(C)[C@@H](C)[C@H]3[C@H](Cc4ccccc4)NC(=O)[C@]32OC(=O)O/C=C/[C@@](C)(O)C1=O`, the Potency result was “inactive”.
Regarding `CC(=O)O[C@H]1CN2CCC1CC2`, the Potency entry was “inactive”.
Regarding `CC(=O)OC[C@]12C[C@H](O)C(C)=C[C@H]1O[C@@H]1[C@H](O)[C@@H](OC(C)=O)[C@@]2(C)[C@]12CO2`, the Potency entry is “inactive”.
With `CC1=CC(=O)[C@@H](O)[C@]2(C)C3[C@@H](O)[C@@H]4OC(=O)[C@@H]([C@H]4C)[C@]3(C)C(=O)C[C@@H]12` (some centres undefined), the Potency entry was “inactive”.
On the same count and under the same terms, next, `CC[C@@H]1C[C@H]2CC[C@H](O2)[C@H](C)C(=O)O[C@@H](C)C[C@@H]2CC[C@@H](O2)[C@@H](C)C(=O)O[C@H](CC)C[C@H]2CC[C@H](O2)[C@H](C)C(=O)O[C@@H](C)C[C@@H]2CC[C@@H](O2)[C@@H](C)C(=O)O1`: “inactive”.
Consider `N#Cc1cn([C@@H]2O[C@H](CO)[C@H](O)[C@@H]2O)c2ncnc(N)c12`, for which the Potency result is “inactive”.

The target of a further test is Luciferin 4-monooxygenase (Photinus pyralis) (UniProt P08659). The experiment in a line: Primary firefly luciferase (FLuc) qHTS assay for identification of artifact compounds. (AID 1845220). Also: nearly all actives have a fitted effect of over 60% in size. The following applies: purified firefly luciferase, luminescence, 5 min; series mostly up to 54.1 µM. In a few lines:
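Reaction readout was CCD-imaged luminescence, taken 5 min after adding 10 nM purified firefly enzyme to compound-treated wells holding 10 uM luciferin and ATP in pH 7.6 buffer.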
As to `O=C(OC[C@H]1O[C@@H](Oc2ccc(O)cc2CO)[C@H](O)[C@@H](O)[C@@H]1O)c1ccccc1`, the result was inactive.
On to `CC(=O)O[C@@H]1[C@@H](O)[C@H]2O[C@@H]3C=C(C)[C@@H](O)C[C@]3(CO)[C@]1(C)[C@]21CO1`, for which the outcome was inactive.
Regarding `COc1cc2c(c(OC)c1OC)-c1ccc(SC)c(=O)cc1[C@@H](NC(C)=O)CC2`, the outcome was inactive.
On to `CC(C)(NC(=O)[C@@H](N)Cc1ccc(O)cc1)C(=O)N[C@@H](Cc1cc2ccccc2[nH]1)C(=O)N[C@@H](Cc1ccccc1)C(=O)O` (H-Y[Aib][Ala(indol-2-yl)]F-OH), for which the activity change, negative = inhibition was 1.26% [at 11.6 µM] (inactive).
As to `C=C1[C@@H](C)[C@H]2[C@H](Cc3ccccc3)NC(=O)[C@]23[C@H](OC(C)=O)/C=C/[C@](C)(O)C(=O)[C@@H](C)C/C=C/[C@H]3[C@@H]1O`, the molecule was classed as inactive.
Take `COc1ccc2c3c([nH]c2c1)C(C=C(C)C)N1C(=O)C2CCCN2C(=O)C1C3` (centres undefined): the call was inactive.
Regarding `C[C@@H]1C[C@@H](O)[C@]2(O)O[C@@H]3C[C@@]4(C=O)C(CC[C@@H]5C4CC[C@]4(C)[C@@](O)(C6=CC(=O)OC6)CC[C@]54O)C[C@H]3OC2O1` (some centres undefined), the outcome is “inactive [at 25.7 µM]”.
Regarding `CC(=O)OC[C@]12C[C@H](OC(=O)CC(C)C)C(C)=C[C@H]1O[C@@H]1[C@H](O)[C@@H](OC(C)=O)[C@@]2(C)[C@@]12CO2`, the outcome was “inactive [at 25.7 µM]”.
With `CC[C@H](C)[C@H](NC(=O)[C@H]1CCCCN1C)C(=O)N(COC(=O)CC(C)C)[C@H](C[C@@H](OC(C)=O)c1nc(C(=O)N[C@@H](Cc2ccc(O)cc2)C[C@H](C)C(=O)O)cs1)C(C)C`, the activity change, negative = inhibition is -4.53% [at 1.03 µM] (inactive).
Take `CN[C@@H]1C[C@H]2O[C@@](C)([C@@H]1OC)n1c3ccccc3c3c4c(c5c6ccccc6n2c5c31)C(=O)NC4`: the call was inactive.
Still for that read-out and setting: next, `CC1=C[C@H]2O[C@@H]3C[C@H]4OC(=O)/C=C/C=C/C(=O)OCC/C(C)=C/C(=O)OC[C@@]2(CC1)[C@]4(C)[C@]31CO1`: “inactive [at 25.7 µM]”; `CC(=O)OC[C@]12C[C@H](OC(=O)CC(C)C)C(C)=C[C@H]1O[C@@H]1[C@H](O)[C@@H](O)[C@@]2(C)[C@]12CO2`: “inactive”.
On to `CC(=O)OC[C@]12C[C@H](OC(=O)CC(C)C)C(C)=C[C@H]1O[C@@H]1[C@H](O)C[C@@]2(C)[C@]12CO2`, for which the outcome was “inactive [at 25.7 µM]”.
In the case of `COC1CC(O[C@H]2CC[C@]3(C)C4CC[C@]5(C)[C@@H](C6=CC(=O)OC6)[C@@H](OC(C)=O)C[C@]5(O)C4CC[C@@H]3C2)OC(C)C1O[C@@H]1O[C@H](CO)[C@@H](O)[C@H](O)[C@H]1O` (some centres undefined), the outcome was inactive.
On to `Cc1c(Cl)c(OCC(=O)N2CCN(C)CC2)nc2sc(C(=O)NC3CC3)c(N)c12`, for which the call was inactive.
With `C[C@H]1O[C@@H](O[C@H]2CC[C@]3(C=O)C4CC[C@]5(C)[C@@H](C6=CC(=O)OC6)CC[C@]5(O)[C@@H]4CC[C@]3(O)C2)C[C@@H](O)[C@@H]1O` (some centres undefined), the call was inactive.
On to `COC1CC(O[C@H]2CC[C@]3(C=O)C4CC[C@]5(C)[C@@H](C6=CC(=O)OC6)CC[C@]5(O)[C@@H]4CC[C@@H]3C2)OC(C)C1O[C@@H]1O[C@H](CO)[C@@H](O[C@@H]2O[C@H](CO)[C@@H](O)[C@H](O)[C@H]2O)[C@H](O)[C@H]1O` (some centres undefined), for which the activity change, negative = inhibition is 0.154% [at 11.6 µM] (inactive).
As for `C[C@]12CC[C@H](O)C[C@H]1CC[C@@H]1[C@@H]2[C@H](O)C[C@]2(C)[C@@H](c3ccc(=O)oc3)CC[C@]12O`, the molecule was classed as inactive.
As to `C[C@H]1O[C@@H](O[C@H]2CC[C@]3(CO)C4CC[C@]5(C)[C@@H](C6=CC(=O)OC6)CC[C@]5(O)[C@@H]4CC[C@H]3C2)[C@H](O)[C@H](O)[C@@H]1O[C@@H]1O[C@H](CO)[C@@H](O)[C@H](O)[C@H]1O` (some centres undefined), the outcome was inactive.
Consider `CC1=C[C@H]2O[C@@H]3[C@H](O)[C@@H](O)[C@](C)([C@@]2(CO)C[C@@H]1O)[C@]31CO1`, for which the outcome was inactive.
As to `C[C@H]1O[C@@H](n2cnc3c(N)ncnc32)C[C@@H]1O`, the result was inactive.
As for `OCc1nnc2n1-c1ccc(Cl)cc1C(c1ccccc1Cl)=NC2`, the molecule was called inactive.
Take `CC[C@H]1C2CC3[C@@H]4N(C)c5ccccc5[C@]45C[C@@H]([C@H]2[C@H]5O)N3[C@@H]1O`: the molecule was classed as inactive.
Regarding `CO[C@@H]1C[C@H](O[C@H]2CC[C@@]3(C)C(CCC4C3CC[C@]3(C)[C@@H](C5=CC(=O)OC5)[C@@H](OC(C)=O)CC43O)C2)O[C@H](C)[C@@H]1O[C@H]1O[C@H](CO[C@@H]2O[C@H](CO)[C@@H](O)[C@H](O)[C@H]2O)[C@@H](O)[C@H](O)[C@H]1O` (some centres undefined), the activity change, negative = inhibition was -3.37% [at 11.6 µM] (inactive).
On to `CC[C@@]1(O)C(=O)OCc2c1cc1n(c2=O)Cc2cc3c(OC)cccc3nc2-1`, for which the molecule was called inactive.
On the same count and under the same terms, for `CC1=CC2OC3[C@H](O)C[C@@](C)([C@]34CO4)[C@@]2(CO)[C@H](O)C1=O` (some centres undefined) the value was “inactive”; for `CC(=O)O[C@H]1CC[C@@]2(CI)C(=CC[C@@H]3[C@@H]2CC[C@]2(C)C(=O)CC[C@@H]32)C1`, “inactive”; for `C=C1[C@@H](C)[C@H]2[C@H](Cc3ccccc3)NC(=O)[C@]23OC(=O)/C=C/C(=O)CCC[C@@H](C)C/C=C/[C@H]3[C@@H]1O`, “inactive”.
For `C[C@H](CCC(=O)O)C[C@H](C)C[C@H](C)C(=O)/C=C(\O)[C@H](C)C[C@H](C)C/C=C/[C@@H](C)[C@@H](O)[C@@H](C)[C@@H](O)C[C@@H]1CC[C@@](C)([C@H]2CC[C@@](C)([C@@H](C)O)O2)O1`, the call was inactive.
In the case of `CN(C)c1cc2c(cc1Sc1nc3c(N)nccc3n1CCNCC(C)(C)C)OCO2`, the molecule was called inactive.
Same read-out and setting: for `C[C@H]1C/C=C/[C@H]2[C@@H]3O[C@]3(C)[C@@H](C)[C@H]3[C@H](Cc4ccccc4)NC(=O)[C@]32OC(=O)O/C=C/[C@@](C)(O)C1=O` the value was “inactive [at 25.7 µM]”; for `CC(C)(C)[C@]1(O)C[C@@H]2OC(=O)C[C@@]23C(=O)O[C@@H]2OC(=O)[C@@H](O)[C@]213`, “inactive”.

These data come from PubChem BioAssay (NCATS).
